The values below come from PubChem BioAssay (EPA / NIEHS).

What is called AC50 is the concentration at which the activity in the assay is half-maximal.

Experiment [1] can be described thus: BSK_hDFCGF_SRB: Viability Assessment in the BioMAP Diversity Plus: hDFCGF Assay (AID 2283061).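 Further: cells exposed to compound for 24 h before the read.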 The following applies: primary human foreskin fibroblasts. In short, it runs like this: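 Cells were dosed with test chemical, cultured 24 h, fixed with 10% TCA, then stained with 0.1% SRB and read at 560 nm. The fibroblasts were human foreskin primary cells, and DMSO served as baseline.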

Read-out in experiment [2]: TIMP metallopeptidase inhibitor 1 (TIMP1), TIMP1 (gene 7076)
Briefly: BSK_hDFCGF_TIMP1: BioMAP Diversity Plus: hDFCGF Assay for TIMP metallopeptidase inhibitor 1 (TIMP1) Biomarker Activity (AID 2283062). The following applies: primary human foreskin fibroblasts; actives raise or lower the signal. In short, it runs like this:
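Fibroblasts from human foreskin are treated with test chemical and harvested at 24 h. TIMP-1 is quantified by ELISA, and gain or loss of signal is scored against DMSO.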

Read-out in experiment [3]: Monokine induced gamma interferon (MIG), CXCL9 (gene 4283)
Briefly: BSK_hDFCGF_MIG: BioMAP Diversity Plus: hDFCGF Assay for Monokine induced gamma interferon (MIG) Biomarker Activity (AID 2283063). Conditions: primary human foreskin fibroblasts; actives raise or lower the signal. Summed up: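 MIG signal, determined by ELISA, reflects 24 h chemical exposure of human skin primary fibroblasts. DMSO serves as negative control and baseline.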

Read-out in experiment [4]: Matrix Metallopeptidase 1 (MMP1), MMP1 (gene 4312)
Briefly: BSK_hDFCGF_MMP1: BioMAP Diversity Plus: hDFCGF Assay for Matrix Metallopeptidase 1 (MMP1) Biomarker Activity (AID 2283064). The following applies: primary human foreskin fibroblasts; actives raise or lower the signal. In short, it runs like this: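 Primary human foreskin fibroblasts exposed to chemicals for 24 h; MMP1 measured by ELISA. Cytotoxicity tracked by SRB staining in parallel cultures; bidirectional fit relative to DMSO.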

Read-out in experiment [5]: Vascular cell adhesion molecule 1 (VCAM1), VCAM1 (gene 7412)
Briefly: BSK_hDFCGF_VCAM1: BioMAP Diversity Plus: hDFCGF Assay for Vascular cell adhesion molecule 1 (VCAM1) Biomarker Activity (AID 2283065).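 On AC50: VCAM-1 protein level quantified by ELISA after 24 h chemical exposure.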 The following applies: primary human foreskin fibroblasts; actives raise or lower the signal. In short, it runs like this:
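Cells are dosed, cultured for 24 h, then VCAM-1 is quantified by ELISA; signal increases and decreases are both fitted relative to DMSO.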

Read-out in experiment [6]: Plasminogen activator inhibitor-1 (PAI1), SERPINE1 (gene 5054)
Briefly: BSK_hDFCGF_PAI1: BioMAP Diversity Plus: hDFCGF Assay for Plasminogen activator inhibitor-1 (PAI1) Biomarker Activity (AID 2283066). Conditions: primary human foreskin fibroblasts; actives raise or lower the signal. Summed up:
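Human foreskin fibroblast primary cells, 24 h chemical exposure; PAI-1 measured by ELISA. Bidirectional fitting relative to DMSO; parallel cultures stained with SRB for total protein to flag overt cytotoxicity.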

Read-out in experiment [7]: Intercellular Adhesion Molecule 1 (ICAM1), ICAM1 (gene 3383)
Briefly: BSK_KF3CT_ICAM1: BioMAP Diversity Plus: KF3CT Assay for Intercellular Adhesion Molecule 1 (ICAM1) Biomarker Activity (AID 2283067). The following applies: primary human keratinocytes with fibroblasts; actives raise or lower the signal. Summed up: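 Dose the keratinocyte/fibroblast co-culture, wait 24 h, measure ICAM-1 by ELISA, then fit increases or decreases against DMSO. Cytotoxicity is checked in parallel cultures by SRB total-protein staining.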

Read-out in experiment [8]: Interferon-gamma inducible Protein 10 (IP10), CXCL10 (gene 3627)
Briefly: BSK_KF3CT_IP10: BioMAP Diversity Plus: KF3CT Assay for Interferon-gamma inducible Protein 10 (IP10) Biomarker Activity (AID 2283068). Conditions: primary human keratinocytes with fibroblasts; actives raise or lower the signal. In short, it runs like this: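 KF3CT co-culture (keratinocytes + foreskin fibroblasts), 24 h compound, IP-10 by ELISA; bidirectional fit vs DMSO baseline.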

Experiment [9] is described as follows: BSK_KF3CT_SRB: Viability Assessment in the BioMAP Diversity Plus: KF3CT Assay (AID 2283069).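 Further: fitted for both signal gain and loss against DMSO baseline.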 Conditions: primary human keratinocytes with fibroblasts. In short, it runs like this:
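Human keratinocyte and foreskin fibroblast co-culture exposed to chemical for 24 h. Total protein measured in parallel cultures by 0.1% sulforhodamine B staining after 10% TCA fixation, read at 560 nm; bidirectional fit relative to DMSO.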

Read-out in experiment [10]: Interleukin-1 alpha (IL1a), IL1A (gene 3552)
Briefly: BSK_KF3CT_IL1a: BioMAP Diversity Plus: KF3CT Assay for Interleukin-1 alpha (IL1a) Biomarker Activity (AID 2283070). Conditions: primary human keratinocytes with fibroblasts; actives raise or lower the signal. In short, it runs like this: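 Primary human keratinocyte plus foreskin fibroblast co-culture, dosed and measured at 24 h in 96-well plates. IL-1a level quantified by ELISA; bidirectional fit relative to DMSO.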

Read-out in experiment [11]: TIMP metallopeptidase inhibitor 2 (TIMP2), TIMP2 (gene 7077)
Briefly: BSK_KF3CT_TIMP2: BioMAP Diversity Plus: KF3CT Assay for TIMP metallopeptidase inhibitor 2 (TIMP2) Biomarker Activity (AID 2283071). The following applies: primary human keratinocytes with fibroblasts; actives raise or lower the signal. In short, it runs like this: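 Co-culture of human primary keratinocytes and foreskin fibroblasts, measured 24 h after chemical dosing. TIMP-2 quantified by ELISA and fitted in both directions relative to DMSO. Cytotoxicity checked in parallel cultures by SRB total-protein staining.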

Read-out in experiment [12]: C-C motif chemokine 2 (Homo sapiens) (UniProt P13500)
Briefly: BSK_KF3CT_MCP1: BioMAP Diversity Plus: KF3CT Assay for Monocyte Chemoattractant Protein 1 (MCP1/CCL2) Biomarker Activity (AID 2283073). Conditions: primary human keratinocytes with fibroblasts; actives raise or lower the signal. Summed up: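 Keratinocytes and foreskin fibroblasts were co-cultured, dosed with chemical, and sampled 24 h later. MCP-1 was quantified by ELISA, and the endpoint was analyzed with bidirectional fitting using DMSO as negative control.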

Read-out in experiment [13]: Matrix Metallopeptidase 9 (MMP9), MMP9 (gene 4318)
Briefly: BSK_KF3CT_MMP9: BioMAP Diversity Plus: KF3CT Assay for Matrix Metallopeptidase 9 (MMP9) Biomarker Activity (AID 2283074).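 On AC50: MMP9 protein level quantified by ELISA in the co-culture.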 The following applies: primary human keratinocytes with fibroblasts; actives raise or lower the signal. In short, it runs like this:
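Human keratinocyte and foreskin fibroblast co-culture exposed to chemicals for 24 h; MMP9 biomarker measured by ELISA, bidirectional fitting relative to DMSO; cytotoxicity tracked by SRB total protein staining in parallel cultures.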

Read-out in experiment [14]: urokinase plasminogen activator (uPA), PLAU (gene 5328)
Briefly: BSK_KF3CT_uPA: BioMAP Diversity Plus: KF3CT Assay for urokinase plasminogen activator (uPA) Biomarker Activity (AID 2283075). The following applies: primary human keratinocytes with fibroblasts; actives raise or lower the signal. In short, it runs like this:
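Primary human keratinocyte/foreskin fibroblast co-culture exposed to chemical; uPA measured by ELISA at 24 h. Bidirectional fit versus DMSO, with parallel SRB total-protein staining for cytotoxicity.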

Read-out in another experiment: CD40, CD40 (gene 958)
Briefly: BSK_LPS_CD40: BioMAP Diversity Plus: LPS Assay for CD40 Biomarker Activity (AID 2283076). The following applies: primary human HUVEC with PBMC; actives raise or lower the signal. Summed up:
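CD40 signal, measured by ELISA, is fitted in both directions relative to DMSO vehicle. The system is an LPS-driven human vascular primary co-culture of endothelial cells and PBMC, sampled 24 h after compound addition.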

Read-out in experiment [15]: E-selectin (Homo sapiens) (UniProt P16581)
Briefly: BSK_LPS_Eselectin: BioMAP Diversity Plus: LPS Assay for Eselectin Biomarker Activity (AID 2283077). Conditions: primary human HUVEC with PBMC; actives raise or lower the signal. Summed up:
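Signal of E-selectin, detected by ELISA, served as the endpoint; cells were umbilical vein endothelium with PBMC, read 24 h after treatment. DMSO defined baseline, and both increases and decreases were fitted.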

Read-out in experiment [16]: Interleukin-8 (IL8), CXCL8 (gene 3576)
Briefly: BSK_LPS_IL8: BioMAP Diversity Plus: LPS Assay for Interleukin-8 (IL8) Biomarker Activity (AID 2283078). Conditions: primary human HUVEC with PBMC; actives raise or lower the signal. Summed up: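 Endothelial cells and PBMC from human donors are co-cultured, treated with chemicals and LPS, then assayed for IL-8 by ELISA after 24 h. Parallel SRB staining (0.1% SRB after 10% TCA fixation, 560 nm) flags cytotoxicity.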

Experiment [17] in a line: BSK_LPS_SRB: Viability Assessment in the BioMAP Diversity Plus: LPS Assay (AID 2283079).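 Further: total protein by sulforhodamine B absorbance as a cytotoxicity measure; measured one day after compound addition; fitted in both directions against DMSO so loss or gain of signal counts.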 Conditions: primary human HUVEC with PBMC. In short, it runs like this:
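Overt cytotoxicity was gauged by sulforhodamine B total-protein staining in a primary human vascular endothelial and mononuclear cell co-culture 24 h post-dosing. Activity was fitted in both directions relative to DMSO.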

Read-out in experiment [18]: Interleukin-1 alpha (IL1a), IL1A (gene 3552)
Briefly: BSK_LPS_IL1a: BioMAP Diversity Plus: LPS Assay for Interleukin-1 alpha (IL1a) Biomarker Activity (AID 2283080). Conditions: primary human HUVEC with PBMC; actives raise or lower the signal. Summed up:
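Measured: IL-1 alpha via ELISA at 24 h in LPS-activated human umbilical vein endothelium–PBMC co-culture. Baseline: DMSO, bidirectional fitting.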

Calls of active or inactive are those of the source. How the source made its calls: active means hit-call score of the fitted dose curve at least 0.9, where 1 is the maximum; inactive means score below 0.9.

Sequence of E-selectin (Homo sapiens) (P16581 whole entry, looked up): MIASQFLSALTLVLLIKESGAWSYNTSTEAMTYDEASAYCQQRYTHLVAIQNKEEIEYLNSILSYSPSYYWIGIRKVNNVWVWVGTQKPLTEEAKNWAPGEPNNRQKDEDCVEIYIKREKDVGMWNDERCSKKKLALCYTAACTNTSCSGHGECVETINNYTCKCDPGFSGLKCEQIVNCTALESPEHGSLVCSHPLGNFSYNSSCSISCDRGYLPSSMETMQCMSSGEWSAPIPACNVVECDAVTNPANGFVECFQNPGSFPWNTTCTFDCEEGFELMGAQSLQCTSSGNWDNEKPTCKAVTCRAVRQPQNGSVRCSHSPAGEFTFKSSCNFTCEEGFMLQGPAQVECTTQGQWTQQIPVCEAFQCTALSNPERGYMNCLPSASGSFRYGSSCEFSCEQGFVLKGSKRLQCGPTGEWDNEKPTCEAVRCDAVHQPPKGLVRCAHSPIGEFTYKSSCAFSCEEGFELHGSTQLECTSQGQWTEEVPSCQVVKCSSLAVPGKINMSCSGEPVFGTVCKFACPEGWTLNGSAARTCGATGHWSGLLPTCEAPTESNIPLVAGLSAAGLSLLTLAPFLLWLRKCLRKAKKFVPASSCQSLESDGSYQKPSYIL

`CCc1ccc(O)c(C(C)(C)C)c1`: the AC50 is 36.2 µM (active) in experiment [1]; 31.1 µM (active) in [2]; 32.6 µM (active) in experiment [3]; 31.8 µM (active) in [4]; 30.4 µM (active) in experiment [5]; 28.1 µM (active) in experiment [6]. In addition, the AC50 is 31.2 µM (active) in experiment [7]; 36.8 µM (active) in [8]; 35.7 µM (active) in experiment [9]; 30.5 µM (active) in experiment [10]; 36.5 µM (active) in experiment [11]; 36.8 µM (active) in experiment [12]. Further, the results for the AC50 in [13], in [14] and in experiment [17] were 34.7 µM (active), 35.3 µM (active) and 32 µM (active), respectively. Further, the outcome with CD40, CD40 (gene 958) is “inactive”; in [15], “inactive”; in [16], “inactive”; in [18], “inactive”.
Take `O=S1(=O)CCCO1`: the outcome in [1], in experiment [2], in experiment [3], in [4], in experiment [5] and in [6] was inactive. For the same compound, the result in experiment [7], in [8], in experiment [9], in experiment [10], in [11] and in experiment [12] was inactive. Further, the outcome in [13] is “inactive”; in experiment [14], “inactive”; with CD40, CD40 (gene 958), “inactive”; in experiment [15], “inactive”; in experiment [16], “inactive”; in [17], “inactive”. The result in experiment [18] was inactive.
For `CC1(C)C(=O)N(Cl)C(=O)N1Cl`, the outcome in [1], in experiment [2], in experiment [3], in experiment [4], in experiment [5] and in experiment [6] was inactive. Further, the outcome in experiment [7], in experiment [8], in experiment [9], in [10], in [11] and in experiment [12] was inactive. Further, the outcome in [13] is “inactive”; in [14], “inactive”; with CD40, CD40 (gene 958), “inactive”; in [15] it was “inactive”; in experiment [16] it was “inactive”; in [17], “inactive”. Also, in experiment [18], the result was inactive.
